In PubChem BioAssay AID1159580 (chemical genetic matrix, 2015):
Hit rate of the full screen: of about 5,500 compounds, about 2,000 (36%) were called active. Another 18% or so got no clear call; they are omitted. Rule as the data show it: active = normalized growth mostly below about 0.91 (no sharp cut-off); inconclusive = no clear call, values can overlap the other calls; inactive = mostly above about 0.92. This is one part of the list.

Assay: chemical genetic growth profiling, strain panel (AID 1159580);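 also: tested at 20 µM; growth read once vehicle control cultures reached saturation at 30 °C; 1 = growth at the plate median or of vehicle wells; lower values mean less growth of the strain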
Details: S. cerevisiae deletion strains, growth OD

Measured: normalized growth

Cc1ncc(CSSCc2cnc(C)c(O)c2CO)c(CO)c1O
inactive: locus YHR030C, strain SLT2, active compounds read low 1.01 | locus YHR079C, strain IRE1, active compounds read low 1.01 | locus YJL095W, strain BCK1, active compounds read low 0.995 | locus YJR066W, strain TOR1, active compounds read low 0.945 | locus YLR113W, strain HOG1, active compounds read low 0.983 | locus YNL183C, strain NPR1, active compounds read low 0.948 | locus YOR231W, strain MKK1, active compounds read low 1.01 | locus YPL256C, strain CLN2, active compounds read low 1.01
